Source: PubChem BioAssay AID460 (PCMD, 2006)
The campaign covered roughly 58,000 compounds. About 100 (0.17%) were called active. No stated cut-off is given here; in the data, active means inhibition above about 45%; inactive means the rest. The sample as a whole holds a higher share of actives than the screen did.

Each compound was assayed against Procathepsin L (Homo sapiens) (UniProt P07711) (assay: blockers of CTSL protease activity – biochemical (AID 460;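 further: 0% = enzyme with no compound and 100% = no enzyme blank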)). Conditions: purified cathepsin L, fluorogenic substrate, fluorescence; active compounds read high;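 tested at 10 µM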.
Chain of Procathepsin L (Homo sapiens) (P07711 114-288 limits assumed): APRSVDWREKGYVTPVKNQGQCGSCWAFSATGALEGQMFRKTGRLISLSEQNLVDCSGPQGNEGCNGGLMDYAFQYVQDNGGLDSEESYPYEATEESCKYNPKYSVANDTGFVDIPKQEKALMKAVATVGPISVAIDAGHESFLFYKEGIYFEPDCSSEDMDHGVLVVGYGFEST
Chain of Procathepsin L (Homo sapiens) (P07711 292-333 limits assumed): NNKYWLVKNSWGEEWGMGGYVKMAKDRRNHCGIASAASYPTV

Q: For `CCOC(=O)C(CC)Sc1ncnc2c1nnn2-c1ccc(F)cc1` (stereo not drawn), which inhibition is on record?
A: 7.22% (inactive)

Q: Which inhibition does the source give for `CCC(=O)Nc1ccc(C(=O)CSc2nnc(CNc3ccc(Cl)cc3)o2)cc1OC` here?
A: 9.8% (inactive)

Q: With `CC(C)(C)c1cc(CN2CCN(CCC#N)CC2)cc(C(C)(C)C)c1O` as the compound, how does the inhibition read?
A: 4.94% (inactive)

Q: For `CCN(CC(=O)Nc1ccc2c(c1)OCCO2)Cc1cc(=O)oc2cc(C)c(C)cc12`, which inhibition is on record?
A: 0.7% (inactive)

Q: With `Cc1cc(C)cc(NC(=O)N2CCC(NC(=O)c3ccc(F)cc3)CC2)c1` as the compound, how does the inhibition read?
A: 15.2% (inactive)

Q: Which inhibition does the source give for `COCCNC(=O)C(C#N)c1nc2ccccc2nc1N1CCN(Cc2ccc3c(c2)OCO3)CC1` (stereo not drawn) here?
A: -9.53% (inactive)

Q: With `CCOc1cccc(-c2nn3c(-c4ccccn4)nnc3s2)c1` as the compound, how does the inhibition read?
A: 20.7% (inactive)

Q: For `O=C(c1ccc2c(c1)N(Cc1ccc(F)cc1)C(=O)CS2)N1CCOCC1`, which inhibition is on record?
A: -0.56% (inactive)

Q: How did the inhibition turn out when `Cc1ccc(-c2nnn(CC(=O)N(CCO)C(C(=O)NC(C)(C)C)c3ccncc3)n2)cc1` (stereo not drawn) was run?
A: -1.4% (inactive)

Q: Which inhibition does the source give for `Cc1cc(NC(=O)CCC2COc3ccccc3O2)no1` (stereo not drawn) here?
A: 0.43% (inactive)

Q: With `O=C(CCN1C(=O)C2C3C=CC(C3)C2C1=O)Nc1ccccc1F` (stereo not drawn) as the compound, how does the inhibition read?
A: -4.07% (inactive)

Q: Which inhibition does the source give for `CCCN1CCN(CCCNC(=O)CN2C(=O)COc3ccccc32)CC1` here?
A: -8% (inactive)

Q: With `CCn1c2c(c3ccc(OC)cc31)CCCC2=O` as the compound, how does the inhibition read?
A: -5.8% (inactive)

Q: `N#Cc1c(NC(=O)CCCN2C(=O)c3ccccc3C2=O)oc(-c2ccccc2)c1-c1ccccc1` was tested. Which inhibition did it give?
A: 4.96% (inactive)

Q: For `CC(=O)Nc1ccc(S(=O)(=O)N2CCN(C3CCCCCCC3)CC2)cc1`, which inhibition is on record?
A: 7.05% (inactive)

Q: `Cc1cc(OCCN2CCCC2)ccc1C(C)C` was tested. Which inhibition did it give?
A: 3.61% (inactive)

Q: For `COc1ccc(-c2nnn(Cc3nc(N)nc(N4CCCCC4)n3)n2)cc1`, which inhibition is on record?
A: -3.62% (inactive)

Q: For `CCOC(=O)c1ccc(COC(=O)c2cc(=O)[nH]c3ccccc23)o1`, which inhibition is on record?
A: 2.07% (inactive)

Q: With `COc1ccccc1N1CCN(C(=O)c2cc(-c3ccc(Cl)c(Cl)c3)on2)CC1` as the compound, how does the inhibition read?
A: 1.59% (inactive)

Q: With `COc1ccc(N2CCN(CCNC(=O)CCN3C(=O)COc4ccccc43)CC2)cc1` as the compound, how does the inhibition read?
A: 104% (active)

Q: Which inhibition does the source give for `O=C(CCCC(=O)N(CC(=O)NC1CCCC1)Cc1ccccc1Cl)Nc1ccccn1` here?
A: 9.21% (inactive)

Q: `CCCCCCC(=O)N(O)C1CC(=O)N(c2ccccc2)C1=O` (stereo not drawn) was tested. Which inhibition did it give?
A: -5.53% (inactive)

Q: Which inhibition does the source give for `Cc1ccc(N2C(=O)CC(NCc3ccc4c(c3)OCO4)C2=O)cc1Cl` (stereo not drawn) here?
A: -2.37% (inactive)

Q: Which inhibition does the source give for `c1ccc(-c2noc(-c3cccs3)n2)nc1` here?
A: 0.38% (inactive)

Q: `COc1ccc2c(c1OC)C(=O)N(c1ncn[nH]1)C2` was tested. Which inhibition did it give?
A: 2.08% (inactive)

Q: For `COC(=O)c1cc(OC)c(OC)cc1NC(=O)C1CCCO1` (stereo not drawn), which inhibition is on record?
A: 17.4% (inactive)

Q: `c1ccc2[nH]c(-c3nc4ccccc4[nH]3)nc2c1` was tested. Which inhibition did it give?
A: 3.52% (inactive)

Q: For `CC1CCc2c(sc3c2C2=NS(=O)(=O)CCN2C=N3)C1` (stereo not drawn), which inhibition is on record?
A: 0.12% (inactive)

Q: `CCOc1cccc(=O)c2c(C)n(CC3CCCO3)c(C)c12` (stereo not drawn) was tested. Which inhibition did it give?
A: -0.25% (inactive)

Q: `COc1ccc(NC(=O)CN2CCN(S(=O)(=O)c3ccc(F)cc3)CC2)cc1Cl` was tested. Which inhibition did it give?
A: 20.1% (inactive)

Q: Which inhibition does the source give for `CC(C)n1c(C(O)c2ccccc2)nc2ccccc21` (stereo not drawn) here?
A: 2.15% (inactive)

Q: For `COc1ccc2occ(C(=O)c3ccc(N=C(C)N(C)C)cc3)c2c1`, which inhibition is on record?
A: 1.28% (inactive)

Q: For `Fc1ccccc1OCCCCn1cncn1`, which inhibition is on record?
A: -6.79% (inactive)

Q: With `C[C@H](NC(=O)OC(C)(C)C)c1nnc(SCC(N)=O)o1` as the compound, how does the inhibition read?
A: 9.7% (inactive)

Q: How did the inhibition turn out when `Cc1nnc(SCC(=O)N(C(C)C)C(C)C)nc1C` was run?
A: 6.66% (inactive)

Q: How did the inhibition turn out when `CCn1c(CSc2nncn2-c2ccc(OC)cc2)nc2cc(S(=O)(=O)N(C)C)ccc21` was run?
A: 15% (inactive)

Q: How did the inhibition turn out when `Cn1c(=O)n(CCc2ccccc2)c(=O)c2c1nc1n2CCCN1c1ccccc1` was run?
A: 0.95% (inactive)

Q: Which inhibition does the source give for `Cc1ccc(C2CC(c3cccc(Br)c3)n3nc(N)nc3N2)cc1` (stereo not drawn) here?
A: 19.9% (inactive)

Q: Which inhibition does the source give for `COc1ccc(C(=O)NCCc2ccc(S(N)(=O)=O)cc2)cc1OC` here?
A: 15.1% (inactive)

Q: `NS(=O)(=O)c1ccc(CCNC(=O)Nc2ccc(Cl)cc2)cc1` was tested. Which inhibition did it give?
A: 0.5% (inactive)

Q: With `COc1ccc(-c2nnc(SC(C)C#N)o2)cc1` (stereo not drawn) as the compound, how does the inhibition read?
A: 9.86% (inactive)

Q: For `CCOC(=O)C1(C(F)(F)F)N=C(N(C)C)OC(N(C)C)=N1`, which inhibition is on record?
A: -0.15% (inactive)

Q: Which inhibition does the source give for `c1ccc2c(c1)OCC(CNc1ncnc3nc[nH]c13)O2` (stereo not drawn) here?
A: 81.5% (active)

Q: For `OC(COc1cccc2ccccc12)CN1CCN(c2ccccn2)CC1` (stereo not drawn), which inhibition is on record?
A: 7.74% (inactive)

Q: Which inhibition does the source give for `CCOc1cc(/C=N/O)cc(Br)c1OC` here?
A: 2.18% (inactive)

Q: Which inhibition does the source give for `C=CCOc1nc2c(c(=O)n(C)c(=O)n2C)n1Cc1ccc(Cl)cc1Cl` here?
A: 31.1% (inactive)

Q: Which inhibition does the source give for `CCCC1CC(C)(C(=O)Cn2[nH]c(=O)ccc2=O)OC1=O` (stereo not drawn) here?
A: 3.89% (inactive)

Q: `c1ccc2cc(OCCN3CCCC3)ccc2c1` was tested. Which inhibition did it give?
A: 17.4% (inactive)

Q: Which inhibition does the source give for `c1ccc(-n2ncc3c2ncn2c(C4CCCCC4)nnc32)cc1` here?
A: 1.98% (inactive)

Q: How did the inhibition turn out when `COC(=O)c1c(NC(=O)c2cccs2)sc2c1CCCC2` was run?
A: -9.15% (inactive)

Q: `COc1ccc2[nH]c(=O)c(CN(CC3CCCO3)C(=O)Nc3ccccc3)cc2c1` (stereo not drawn) was tested. Which inhibition did it give?
A: -6.3% (inactive)

Q: For `CCOC(=O)c1cc2c(n(-c3ccc(C)cc3)c1=O)CCCC2=O`, which inhibition is on record?
A: -1.99% (inactive)

Q: For `Cc1cc(C(F)(F)F)nn1-c1nc(-c2ccco2)cc(C(F)(F)F)n1`, which inhibition is on record?
A: 1.46% (inactive)

Q: `O=c1cccc(-c2ccc(Br)cc2)o1` was tested. Which inhibition did it give?
A: 11.7% (inactive)

Q: `Cc1cccc(N(CC(O)CN(C)C)S(=O)(=O)c2ccccc2)c1` (stereo not drawn) was tested. Which inhibition did it give?
A: -0.65% (inactive)

Q: `CN(C(=O)c1ccno1)c1nnc(-c2cccnc2)s1` was tested. Which inhibition did it give?
A: -4.38% (inactive)

Q: Which inhibition does the source give for `C=CCn1c2ccccc2c2nnc(SC(CC)C(=O)Nc3nc(C)c(C(=O)OCC)s3)nc21` (stereo not drawn) here?
A: -6.76% (inactive)

Q: How did the inhibition turn out when `Cc1ccc(-n2nc3c(c2NC(=O)c2ccc4c(c2)OCO4)CSC3)c(C)c1` was run?
A: -0.76% (inactive)

Q: With `CCOC(=O)N1CCN(C(=O)CN(C2CCCCC2)S(C)(=O)=O)CC1` as the compound, how does the inhibition read?
A: -8.17% (inactive)

Q: For `O=C(NCC1CCCO1)C(C(=O)c1ccccc1)n1cc(Cl)ccc1=O` (stereo not drawn), which inhibition is on record?
A: -10.2% (inactive)

Q: How did the inhibition turn out when `O=C(NC12CC3CC(CC(C3)C1)C2)N1CCCC(CO)C1` (stereo not drawn) was run?
A: 2.74% (inactive)

Q: `Cc1ccc(S(=O)(=O)n2nc(OC(=O)C(C)(C)C)cc2N)cc1` was tested. Which inhibition did it give?
A: 9.62% (inactive)

Q: `O=C(CCN1C(=O)COc2ccccc21)NCCCN1CCN(c2ccc(F)cc2)CC1` was tested. Which inhibition did it give?
A: 5.08% (inactive)
